# Screening results as filed in PubChem.
# Most compounds without a hit are left out; they make up all but 3.7% or so of the library.
# Sm TGR block: blocks Schistosoma mansoni thioredoxin glutathione reductase; Q962Y6; Potency, µM (titrated, usually from 114 µM), actives largely listed as inhibitors; purified TGR, DTNB reduction, TNB absorbance 405 nm; actives 3% (n = 360,000); AID 485364; note: nearly all actives have a fitted effect of over 60% in size
#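 TGR 20 nM + NADPH 100 uM (dispensed conc.), cpd preinc 15 min RT; start with NADPH (500 uM addition) then DTNB (15 mM addition). Kinetic TNB absorbance, 405 nm filter. Four-parameter Hill fit across titration.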
# FMDV antiviral: foot and mouth disease virus antiviral activity. actives 1.2% (n = 410,000). FMDV antiviral cell-based qHTS. Potency, µM (series often up to 57.9 µM), most hits filed as inhibitors; calls by dose curve; tested in HEK293T cells; note: read-out not given here; nearly all actives have a fitted effect of over 45% in size
# RE007 growth inh: less growth of the S. pombe RE007 Vpr strain | actives 0.21% (n = 360,000) | AID 651644 | Potency, µM (highest dose often 92.2 µM), hits mostly inhibitors | S. pombe RE007 Vpr strain, BacTiter-Glo ATP luminescence, 24 h; active = well fitted falling curve with a large enough effect; inconclusive = small, poorly fitted or top-dose-only effect; inactive = no such curve, though single readings can be large or run the other way; note: nearly all actives have a fitted effect of over 50% in size
#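 Fission yeast strain RE007, carrying one chromosomally integrated HIV-1 vpr copy, was seeded at OD 0.01 in PMG+AL medium with 23 nL pinned compound. After 24 h at 30 °C and 99% humidity, viability was read by BacTiter-Glo luminescence.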
# TbPYK inhibitor: blocks Trypanosoma brucei pyruvate kinase; Q57TT1; AID 624173; TbPYK enzyme, Kinase-Glo Plus ATP luminescence, 45 min; Potency, µM (titrated, usually from 76.8 µM), usual class: inhibitors; actives 0.12% (n = 410,000); note: nearly all actives have a fitted effect of over 50% in size
#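 Enzyme and substrate buffer are dispensed first and compound is pin-transferred. ADP at 130 uM final then starts the reaction, which runs 45 min at room temperature. Detection reagent is added for 10 min before luminescence is imaged.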
# A number is an active result; - = inactive; ? = inconclusive; . = no result shown; [ ] = dose if it differs, or a comment. Unless noted, calls come from the whole dose curve; as a rule, active = well fitted curve in the direction sought with a large enough effect; inconclusive = small, poorly fitted or top-dose-only effect, or another doubt; inactive = no such curve, though single readings can be large; an effect the other way counts as inactive or inconclusive.
SMILES,Sm TGR block,FMDV antiviral,RE007 growth inh,TbPYK inhibitor
COc1cccc(C(=O)c2ncc(C(F)(F)F)cc2Cl)c1,50µM,-,-,-
Cc1cccc2nc(-c3cccnc3)c(Nc3ccc(C(C)C)cc3)n12,-,28µM,.,-
Cc1ccc(-c2csc(=Nc3ccccc3)n2CCCO)cc1,-,32µM,.,-
COc1ccc(CN(C(=O)c2ccco2)c2ccc(Br)cc2)cc1OC,-,?,-,-
Oc1c(Cl)cc(Cl)cc1C1=NNC(c2ccc(Cl)cc2)C1 (configuration not stated),3.16µM,-,-,-
O=C(NC1CCCC1)c1c[nH]c2ccc(S(=O)(=O)Nc3cccc(C(F)(F)F)c3)cc2c1=O,-,-,.,-
Oc1ccc2ccccc2c1C=Nc1ccccc1Br,-,-,-,-
C=CCNC(=S)Nc1ccc(C)c(S(=O)(=O)N2CCCCC2)c1,35.5µM,-,-,-
CC(=O)OCC1=C(C(=O)O)N2C(=O)C(NC(=O)CSc3ccncc3)[C@@H]2SC1 (some centres not stated),.,-,.,.
CCCCN(CC)C(=O)c1nn(-c2ccc(OC)cc2)c(=O)c2c1c1ccccc1n2C,-,?,.,-
CCn1cc(C(=O)N2CCN(c3cc(Cl)ccc3C)CC2)c(=O)c2cc(S(=O)(=O)N3CCOCC3)ccc21,-,-,.,-
CC(=O)Nc1ccc(S(=O)(=O)N2CCN=C2SCc2cccc(C)c2)cc1,-,?,-,-
S=c1[nH]nc(-c2ccncc2)n1Cc1ccco1,-,-,-,?
Cc1cc(C)nc(SC2CC(=O)N(c3ccc(C)c(C)c3)C2=O)n1 (configuration not stated),-,-,-,-
CC(=O)c1ccc(F)c(-c2cc(C)cc3c2OC(CNC(=O)c2cnc4ccccn4c2=O)C3)c1 (configuration not stated),.,-,.,.
Cc1ccc(C)c(N2CCN(C(=O)CCS(=O)(=O)c3ccc4c(c3)oc(=O)n4C)CC2)c1,40µM,?,-,-
COc1cc(NC(=O)c2ccc(-c3nc(COc4ccccc4)c(C)o3)cc2)cc(OC)c1,-,-,.,-
COc1ccccc1-n1c(CCC(=O)O)ccc1-c1ccccc1,28µM,-,-,-
CNC(=S)N(Cc1ccco1)Cc1cc2cc(OC)ccc2[nH]c1=O,-,?,-,-
Cc1nc2ccc(S(=O)(=O)NCC(=O)N3CCc4ccccc4C3)cc2s1,-,-,-,-
Cc1ccc2nc(NC(=O)CCCc3nc4ccccc4s3)sc2c1,-,-,-,-
O=C1/C(=C/N(C(=O)c2ccco2)c2ccc(Cl)cc2)Sc2ccccc21,39.8µM,?,?,-
O=C(CCl)N1CCN(S(=O)(=O)c2ccc3c(c2)CCC3)CC1,5µM,20µM,-,-
O=C(C#Cc1ccccc1)c1ccc([N+](=O)[O-])cc1,0.32µM,22µM,-,-
O=C(Nc1ccc(-c2nc3ncccc3o2)cc1)c1ccco1,20µM,-,-,-
SMILES,Sm TGR block,FMDV antiviral,RE007 growth inh,TbPYK inhibitor
Cc1cc(C(=O)Nc2ccc(Cl)cc2)c(C)n1-c1ccccc1,50µM,?,-,-
COc1cc([C@@H]2c3cc4c(cc3C(O[C@@H]3O[C@@H]5COC(c6cccs6)O[C@H]5[C@H](O)[C@H]3O)C3COC(=O)[C@@H]32)OCO4)cc(OC)c1O (some centres not stated),.,-,.,.
CCCC(=O)c1cc(CP(=O)(OCC)OCC)oc1C,28.2µM,-,-,?
COc1ccccc1CN=Cc1[nH]c2ccc(Br)c(Cl)c2c1O,11µM,-,-,-
Cc1ccc(C)c(NC(=O)c2nc(Cl)ccc2Cl)c1,-,-,-,-
O=C(Nc1ccc2ccccc2c1)c1cnccn1,-,-,-,-
COC(=O)c1ccc(NC(=O)C2C3C=CC(O3)C2C(=O)O)cc1 (configuration not stated),?,-,?,-
CN(C)S(=O)(=O)c1cccc(NC(=S)N/N=C/c2ccc(O)c(O)c2O)c1,10µM,-,-,10µM
Cc1ccc2cc(CN(C(=O)c3ccc4c(c3)OCO4)C3CC3)c(N(C)C)nc2c1,.,-,.,.
CC(=O)NN1C(=O)/C(=C\c2ccc(Br)o2)SC1=S,25µM,?,-,-
Cc1ccccc1NC(=O)c1c(NC(=O)Cc2ccccc2)sc2c1CCC2,-,-,.,-
CC(C)(C)OC(=O)N1CCC(c2c(C(=O)N3CCC(c4ccccc4)C3)cnn2-c2cccc(Cl)c2)CC1 (configuration not stated),-,-,.,-
COc1cccc(C(=O)NC(C)c2nnc3n2CCN(CC=C(C)C)CC3)c1 (configuration not stated),.,-,.,.
Cc1nc([N+](=O)[O-])c(Br)n1Cc1ccccc1,2.5µM,-,-,-
COC(=O)c1ccccc1S(=O)(=O)N(Cc1ccco1)Cc1cc2cc(OC)ccc2[nH]c1=O,7.1µM,-,-,-
O=C(Nc1ccc2oc(Cc3ccc(Cl)cc3)nc2c1)c1cccnc1,-,.,-,-
CC1=C(c2ccc(F)cc2)S(=O)(=O)NC1=NCc1ccccc1Cl,-,-,.,-[15.4 µM]
Oc1cccc(C=NCc2ccccc2)c1O,50µM,-,-,-
COc1ccc(OC)c(NC(=O)c2ccccc2N(Cc2ccccc2)S(C)(=O)=O)c1,-,-,-,13µM
Cc1ncc2c(c1CNC(=O)c1ccsc1)CCN(C(=O)c1c(F)cccc1Cl)C2,.,-,.,.
CCOc1cc(C(=O)NC(=S)Nc2ccc(Cl)c(C(=O)O)c2)cc(OCC)c1OCC,32µM,-,-,-
O=C1CC(N2CCCc3ccccc32)C(=O)N1c1ccccc1 (configuration not stated),25µM,-,-,-
CCOC(=O)Cn1nnnc1C(CC)N(Cc1cccs1)Cc1cc2cc(C)ccc2[nH]c1=O (configuration not stated),-,-,-,-
Cc1ccc(S(=O)(=O)Nc2ccc3nc(-c4cccc(Cl)c4)oc3c2)cc1,-,-,.,-
CC1=NN(c2ccccc2)C(=O)/C1=C/c1c(O)[nH]c(=O)[nH]c1=O,-,-,-,-
SMILES,Sm TGR block,FMDV antiviral,RE007 growth inh,TbPYK inhibitor
OCC(CO)(CO)N=Cc1c(O)ccc2ccccc12,-,-,?,-
Cn1c(=O)oc2cc(S(=O)(=O)CCC(=O)N3CCN(c4cccc(Cl)c4)CC3)ccc21,-,-,.,-
O=C(NCc1cccs1)c1ccc(Cn2c(SCc3cccc(F)c3)nc3cccnc32)cc1,-,-,.,-
CC1c2cccn2CCN1S(=O)(=O)c1ccccc1 (configuration not stated),40µM,-,-,-
Cc1ccc2[nH]c(=O)c(CN(Cc3ccco3)S(=O)(=O)c3c(C)ccc4nsnc34)cc2c1,28µM,.,-,-
CN(C)CCn1nnnc1SCC1=C(C(=O)O)N2C(=O)[C@@H](NC(=O)Cc3csc(N)n3)[C@H]2SC1,32µM,-,-[18.4 µM],-
CCn1c(=N)n(CC(=O)c2cccc([N+](=O)[O-])c2)c2ccccc21,-,-,-,-
COc1cccc(CN2CCC(n3nccc3NC(=O)CCCc3ccccc3)CC2)c1O,8.9µM,-,-,-
Cc1nc([N+](=O)[O-])c(Br)n1CC(=O)c1ccc(F)cc1,3.2µM,-,-,-
